For test [1], the target named is Estrogen receptor (Homo sapiens) (UniProt P03372). As to the kind of experiment: OT_ER_ERaERa_1440: Odyssey Thera (OT) 24-hour HEK293T Protein-Complementation Assay for Estrogen Receptor-alpha/-alpha Homodimer (AID 2283349).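 Note: hits raise fluorescence above DMSO for agonists and antagonists alike.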 The gist of the method:
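HEK293T, stable ERα LBD (aa 310-547) homodimer PCA; 24 h compound exposure; mean fluorescence intensity (nuclear for agonists, nuclear plus cytoplasmic for antagonists) vs vehicle; positive fitting direction, DMSO baseline.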

Test [2] has the same target. Kind of test: OT_ER_ERaERa_0480: Odyssey Thera (OT) 8-hour HEK293T Protein-Complementation Assay for Estrogen Receptor-alpha/-alpha Homodimer (AID 2283351).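 Note: rise in fluorescence from reassembled reporter fragments on ERα LBD homodimer in nucleus or whole cell.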 A digest of the protocol: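 Measures ERα LBD (aa 310-547) homodimer complementation in stably transfected HEK293T at 8 h post-dose, with fluorescence intensity quantified on a laser scanning cytometer relative to DMSO controls.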

Test [3] deals with T1, Estrogen receptor (Homo sapiens) + Estrogen receptor beta (Homo sapiens) (UniProt P03372+Q92731). Kind of test: OT_ER_ERaERb_0480: Odyssey Thera (OT) 8-hour HEK293T Protein-Complementation Assay for Estrogen Receptor-alpha/-beta Heterodimer (AID 2283352). A digest of the protocol:
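Human HEK293T cells were treated for 8 hours and receptor heterodimerisation was detected through reconstitution of a fluorescent reporter split between ER-alpha and ER-beta ligand-binding domains. Activity was analysed as gain of signal against DMSO.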

Test [4] concerns the target T1, Estrogen receptor (Homo sapiens) + Estrogen receptor beta (Homo sapiens). Kind of test: OT_ER_ERaERb_1440: Odyssey Thera (OT) 24-hour HEK293T Protein-Complementation Assay for Estrogen Receptor-alpha/-beta Homodimer (AID 2283356).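 Note: heteromer of ER alpha and ER beta binding domains; hits raise reporter fluorescence and both agonists and antagonists give an increase.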 A digest of the protocol:
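24 h exposure; HEK293T PCA cells with ERα/ERβ LBD fragments; signal rise in nuclear or whole-cell fluorescence over vehicle.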

Test [5] deals with Androgen Receptor/SRC-1 Co-activator, AR (gene 367) (UniProt P10275). As to the kind of experiment: OT_AR_ARSRC1_0960: Odyssey Thera (OT) 16-hour HEK293T Protein-Complementation Assay for Androgen Receptor/SRC-1 Co-activator (AID 2283353).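 Note: actives raise the signal above DMSO so potency reflects increased AR and SRC-1 complex.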 A digest of the protocol:
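Sixteen-hour cell assay: Venus halves fused to AR and SRC-1 in HEK293T report binding. Images at 488/635 nm give an N/C ratio in the 488 nm channel over ≥400 cells, analysed as signal increase over DMSO.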

Test [6] shares this target. Kind of test: OT_AR_ARSRC1_0480: Odyssey Thera (OT) 8-hour HEK293T Protein-Complementation Assay for Androgen Receptor/SRC-1 Co-activator (AID 2283354).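 Note: hits raise the complementation signal above DMSO so AC50 marks enhancers.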 The gist of the method:
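Reconstituted split-Venus YFP signal from AR–SRC-1 interaction, read by imaging 8 h post-dose in stable HEK293T lines. The 488 nm nucleus-to-cytoplasm ratio (≥400 cells/image) was fitted upward against DMSO.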

Inconclusive results are not listed. Calls of active or inactive are those of the source. Rule for the calls: active = hit-call score of the fitted dose curve at least 0.9, where 1 is the maximum; inconclusive = response in the unintended direction; inactive = score below 0.9.

In general, AC50 refers to the concentration at which the activity in the assay is half-maximal.

Sequence of Androgen Receptor/SRC-1 Co-activator, AR (gene 367) (P10275 whole entry, looked up, the tested form may be a part): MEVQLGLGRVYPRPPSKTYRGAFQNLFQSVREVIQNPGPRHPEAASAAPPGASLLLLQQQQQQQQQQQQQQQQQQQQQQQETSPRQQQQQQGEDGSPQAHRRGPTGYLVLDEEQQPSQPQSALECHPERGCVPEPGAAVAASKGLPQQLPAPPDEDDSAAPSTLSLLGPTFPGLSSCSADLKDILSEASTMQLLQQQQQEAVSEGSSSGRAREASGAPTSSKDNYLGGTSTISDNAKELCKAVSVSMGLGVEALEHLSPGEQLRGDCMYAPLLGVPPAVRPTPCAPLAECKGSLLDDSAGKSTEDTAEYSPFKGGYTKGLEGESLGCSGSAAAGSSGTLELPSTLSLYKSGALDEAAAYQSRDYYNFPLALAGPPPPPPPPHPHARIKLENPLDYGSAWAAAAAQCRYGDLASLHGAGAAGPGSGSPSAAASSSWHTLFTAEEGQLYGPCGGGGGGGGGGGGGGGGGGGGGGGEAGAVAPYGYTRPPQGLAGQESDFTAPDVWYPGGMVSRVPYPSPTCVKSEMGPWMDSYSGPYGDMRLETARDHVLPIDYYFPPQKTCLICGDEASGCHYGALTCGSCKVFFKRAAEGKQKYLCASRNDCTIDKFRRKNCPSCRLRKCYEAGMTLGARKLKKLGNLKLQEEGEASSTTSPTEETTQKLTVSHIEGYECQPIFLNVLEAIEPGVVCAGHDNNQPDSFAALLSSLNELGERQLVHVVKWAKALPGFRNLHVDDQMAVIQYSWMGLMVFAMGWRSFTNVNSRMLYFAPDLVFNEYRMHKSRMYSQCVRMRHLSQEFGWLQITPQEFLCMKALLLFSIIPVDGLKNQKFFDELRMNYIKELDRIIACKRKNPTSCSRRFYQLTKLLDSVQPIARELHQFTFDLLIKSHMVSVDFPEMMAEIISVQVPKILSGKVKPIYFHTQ
Sequence of Estrogen receptor (Homo sapiens) (P03372 whole entry, looked up, the tested form may be a part): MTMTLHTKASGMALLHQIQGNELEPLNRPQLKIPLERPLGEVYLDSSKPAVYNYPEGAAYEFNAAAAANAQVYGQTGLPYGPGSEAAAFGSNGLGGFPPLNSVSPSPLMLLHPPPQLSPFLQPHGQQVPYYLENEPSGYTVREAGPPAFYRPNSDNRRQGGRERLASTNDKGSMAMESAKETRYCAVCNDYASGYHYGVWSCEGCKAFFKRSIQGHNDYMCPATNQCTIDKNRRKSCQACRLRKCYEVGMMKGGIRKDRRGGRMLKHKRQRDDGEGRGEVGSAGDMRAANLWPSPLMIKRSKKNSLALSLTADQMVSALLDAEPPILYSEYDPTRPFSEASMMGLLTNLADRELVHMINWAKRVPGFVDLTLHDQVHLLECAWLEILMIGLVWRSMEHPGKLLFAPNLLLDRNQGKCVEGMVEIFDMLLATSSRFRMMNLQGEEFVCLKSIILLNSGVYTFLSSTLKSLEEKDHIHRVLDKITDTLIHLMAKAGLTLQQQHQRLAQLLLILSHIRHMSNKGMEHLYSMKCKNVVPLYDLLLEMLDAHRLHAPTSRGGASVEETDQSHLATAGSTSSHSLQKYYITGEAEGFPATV
T1 sequence (P03372 whole entry, looked up, the tested form may be a part): as above
T1 sequence (Q92731 whole entry, looked up, the tested form may be a part): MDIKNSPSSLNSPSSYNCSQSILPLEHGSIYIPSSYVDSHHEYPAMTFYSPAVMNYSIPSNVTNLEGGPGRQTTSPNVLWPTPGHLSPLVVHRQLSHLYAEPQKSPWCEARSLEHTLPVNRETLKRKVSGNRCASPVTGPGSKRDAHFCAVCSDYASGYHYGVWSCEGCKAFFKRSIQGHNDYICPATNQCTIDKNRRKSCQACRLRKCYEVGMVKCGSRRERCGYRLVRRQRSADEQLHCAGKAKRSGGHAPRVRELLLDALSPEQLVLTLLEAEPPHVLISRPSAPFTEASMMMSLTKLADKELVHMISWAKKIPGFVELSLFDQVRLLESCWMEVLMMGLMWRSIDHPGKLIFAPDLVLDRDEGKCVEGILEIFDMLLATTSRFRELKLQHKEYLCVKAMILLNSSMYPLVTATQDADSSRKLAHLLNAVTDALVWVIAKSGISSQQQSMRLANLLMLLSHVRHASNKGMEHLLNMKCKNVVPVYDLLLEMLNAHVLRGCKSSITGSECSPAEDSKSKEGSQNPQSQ

For the compound `c1ccc(Cc2ccccc2)cc1`, the compound was classed as inactive in test [1], in test [2] and in test [4]. Further, in test [3], the AC50 is 50 µM (active).
For `CC(=O)Oc1c(C)c(C)c2c(c1C)CC[C@@](C)(CCC[C@H](C)CCC[C@H](C)CCCC(C)C)O2`, the call in test [1] and in test [2] was inactive.
As for `CC(C)(CO)CO`, the call in test [1], in test [2], in test [3], in test [5], in test [6] and in test [4] was inactive.
For `c1coc(CNc2ncnc3nc[nH]c23)c1`, the compound was called inactive in test [1] and in test [2].
`COc1cc(OC)c2ccc(=O)oc2c1`: the call in test [1], in test [2], in test [3], in test [5], in test [6] and in test [4] was inactive.
For `CN(C)C(=O)Nc1ccccc1`, the call in test [1], in test [2], in test [3] and in test [4] was inactive.
As for `CCO[Si](CC)(OCC)OCC`, the call in test [1], in test [2], in test [3], in test [5], in test [6] and in test [4] was inactive.
For the compound `CC(C)C(=O)c1ccccc1`, the compound was classed as inactive in test [1], in test [2], in test [3] and in test [4].
For `OCC=Cc1ccccc1`, the outcome in test [1], in test [2], in test [3] and in test [4] was inactive.
With `O=S(=O)(O)c1cc(S(=O)(=O)O)c2c(N=Nc3ccccc3)c(O)ccc2c1`, the outcome in test [1], in test [2], in test [3] and in test [4] was inactive.
For the compound `CC(CCO)CC(C)(C)C` (stereo unspecified), the compound was classed as inactive in test [1], in test [2], in test [3], in test [5] and in test [6]. Further, the AC50 in test [4] was 40.9 µM (active).
With `C1CCCNCC1`, the outcome in test [1], in test [2] and in test [4] was inactive.
Take `NCCN1CCNCC1`: the call in test [1], in test [2] and in test [4] was inactive.
Consider `CCCCCCCC(=O)N(C)C`, for which the compound was classed as inactive in test [1], in test [2] and in test [4].
For `COC(=O)c1cccc(C(=O)OC)c1`, the result in test [1], in test [2], in test [5], in test [6] and in test [4] was inactive.
`[Na+]`: the compound was called inactive in test [1], in test [2], in test [3] and in test [4].
`CC(=O)OC(C)(C)C`: the compound was classed as inactive in test [1], in test [3] and in test [4].
For the compound `CCCC1CCC(=O)CC1`, the result in test [1], in test [2], in test [3] and in test [4] was inactive.
Turning to `CC(=O)N(C)C`, the compound was called inactive in test [1], in test [2] and in test [5].
On to `CCCC(O)C(CC)CO` (stereo unspecified), for which the outcome in test [1], in test [2], in test [3] and in test [4] was inactive.
Regarding `CC1=CCC(C(C)(C)O)CC1` (stereo unspecified), the compound was classed as inactive in test [1], in test [2], in test [5] and in test [6].
Turning to `CCCO[Si](OCCC)(OCCC)OCCC`, the outcome in test [1], in test [2] and in test [4] was inactive. Further, the AC50 in test [3] is 38.3 µM (active).
For the compound `CCCCCCCCOS(=O)(=O)O`, the compound was called inactive in test [1], in test [2] and in test [4].
Consider `CCCCCC1CCC(=O)O1` (stereo unspecified), for which the compound was classed as inactive in test [1], in test [2], in test [3] and in test [4].
Take `CCCCN(CCCC)CCCCCCN(CCCC)CCCC`: the result in test [1], in test [2], in test [3] and in test [4] was inactive.
With `CCCC[N+](C)(CCCC)CCCC`, the call in test [1], in test [2] and in test [4] was inactive.
Turning to `CCCc1ccc(N)cc1`, the compound was classed as inactive in test [1], in test [2], in test [3] and in test [4].
On to `COc1ccc2[nH]cc(CCNC(C)=O)c2c1`, for which the outcome in test [1], in test [2], in test [3] and in test [4] was inactive.
In the case of `CCC(C)C1CCCCC1=O` (stereo unspecified), the call in test [1], in test [2] and in test [4] was inactive.
`CCCCC(CC)COCCO` (stereo unspecified): the compound was classed as inactive in test [1], in test [2], in test [3] and in test [4].
In the case of `CCCCOCCOCCO`, the call in test [1], in test [2], in test [3] and in test [4] was inactive.
Take `CC(=O)OC/C=C(C)/C=C/C=C(C)/C=C/C1=C(C)CCCC1(C)C`: the call in test [1], in test [2] and in test [4] was inactive.
As for `O=C(O)CS`, the outcome in test [1], in test [2] and in test [4] was inactive.
On to `NC(=O)c1cccnc1`, for which the result in test [1], in test [2] and in test [4] was inactive.
Take `c1ccc2scnc2c1`: the result in test [1], in test [3] and in test [4] was inactive.
As to `OC[C@H]1O[C@@H](O[C@H]2[C@H](O)[C@@H](O)[C@H](O)O[C@@H]2CO)[C@H](O)[C@@H](O)[C@H]1O`, the call in test [1], in test [2], in test [5], in test [6] and in test [4] was inactive.
Regarding `CC(=O)C1=C(C)[C@@H]2C[C@@]3(C1)[C@H](C)CC[C@H]3C2(C)C`, the AC50 in test [1] was 72.1 µM (active); in test [2], 21.6 µM (active); in test [3] it was 12.4 µM (active); in test [4] it was 58.1 µM (active).
On to `CC(C)(C)C1CCC(O)CC1` (stereo unspecified), for which the result in test [1], in test [2], in test [3] and in test [4] was inactive.
Take `CCCCOCCOCCOCCO`: the compound was classed as inactive in test [1], in test [2] and in test [4].
`CN(C)C`: the outcome in test [1], in test [2], in test [3] and in test [4] was inactive.
As for `O=C(OCc1ccccc1)c1ccccc1O`, the outcome in test [1] was inactive. The AC50 in test [2] was 63 µM (active); in test [3], 46 µM (active); in test [4], 44.5 µM (active).
In the case of `CCCCCCCCCO`, the compound was called inactive in test [1], in test [2], in test [3] and in test [4].

The record behind these values is PubChem BioAssay (EPA / NIEHS).
